The panel holds about 83,000 compounds, 20% with a hit somewhere; the sample as a whole holds those more often.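 Assay: single dose, 48 h. Readout: percent growth (0 = no net growth; negative = cell death). Active: <10.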 A number with no mark means an inactive call. Calls of active or inactive are those of the source.
Columns and labels:
Experiment in all cases: NCI-60 one-dose screen, 48 h (100 = growth as untreated, 0 = no growth, -100 = all killed)
Conditions in all cases: 10 µM
[1] = test system: HT29 colon
[2] = test system: SNB-75 CNS
[3] = test system: SNB-19 CNS
[4] = test system: U251 CNS
[5] = test system: PC-3 prostate
[6] = test system: SK-MEL-5 melanoma
[7] = test system: UACC-62 melanoma
[8] = test system: LOX IMVI melanoma
[9] = test system: SK-MEL-28 melanoma
[10] = test system: SK-MEL-2 melanoma

| SMILES | growth [1] | growth [2] | growth [3] [%] | growth [4] | growth [5] | growth [6] | growth [7] | growth [8] | growth [9] | growth [10] |
| --- | --- | --- | --- | --- | --- | --- | --- | --- | --- | --- |
| N#Cc1ncc(Br)c(NC2CCCCCC2)n1 | 120% | 83.8% | 91.5 | 92% | 92.5% | 103% | 95.5% | 101% | 104% | 104% |
| Cc1ccc(Nc2nnc(-c3cc(-c4ccncc4)n(-c4ccccc4)n3)s2)cc1 | 36.9% | 116% | 89.7 | 65.6% | 56.1% | 67.7% | 83.9% | 58.5% | 106% | 92.4% |
| COc1cc2c(cc1OCCCN1CCN(c3ncnc4ccccc34)CC1)N=CC1CCCN1C2=O (stereo not given) | 12.3% | -29.8% (active) | 12 | 1.3% (active) | -53% (active) | -95.7% (active) | -91.8% (active) | -39.4% (active) | -9.59% (active) | 6.33% (active) |
| Nc1nc(-c2ccccc2Cl)cc(-c2ccc(Cl)cc2Cl)n1 | 36.6% | 30.5% | 78.1 | 65% | 74.2% | 75.2% | 63.1% | 55.4% | 88% | 96.3% |
| CN(C)c1ccc(N=C2C=CC(=O)c3ccccc32)cc1 | 61.4% | 84.7% | 70.7 | 87.5% | 65.2% | -56.1% (active) | 22.5% | 40.9% | 73.6% | 64.9% |
| COc1ccc(OC)c(/C=C/c2nc(SCc3ccccc3)n(-c3ccc(Cl)cc3)n2)c1 | 63.1% | 59.6% | 61.4 | 38.7% | 35.6% | 45.2% | 33.9% | 32.4% | 71.5% | 69.2% |
| COC(=O)C1(C)Cc2cc(OC(C)=O)c(OC(C)=O)cc2N1 (stereo not given) | 79.8% | 82% | 105 | 81.5% | 64.7% | 76.3% | 56.6% | 66% | 100% | 85.2% |
| CC(=O)c1nc2ccccc2n1CCN1CCN(C)CC1 | -3.6% (active) | 6.87% (active) | 73.7 | 28.4% | 33.4% | 38.5% | 50.7% | 36.7% | 48% | 25.4% |
| Cc1cc(=O)n2nnc3c4ccccc4ccc3n12 | 85.4% | 102% | 94.9 | 97% | 62.5% | 88.5% | 79.9% | 89.3% | 98.2% | 113% |
| Cc1ccc(NC(=O)Nc2c(Cl)cccc2Cl)cn1 | 130% | 92.1% | 102 | 89.8% | 83.8% | 87.1% | 78.7% | 101% | 130% | 91.4% |
| COc1cc(Nc2ncnc(Nc3ccc4c(n3)NC(=O)C(C)(C)O4)n2)cc(OC)c1OC | -12.6% (active) | -80.3% (active) | 31.1 | 15.9% | 25.5% | 48.2% | 20.3% | -27% (active) | 51.2% | 46.5% |
| COc1ccc(-c2nc(-c3nc4cc(Cl)c(F)cc4[nH]3)c3ccccn23)cc1 | 31.5% | 66.2% | 55.5 | 62.5% | 34.6% | 59.4% | 74.5% | 65.9% | 91.8% | 50% |
| O=C1/C(=C\c2ccc(F)cc2)CN(C(=O)c2ccccc2F)C/C1=C\c1ccc(F)cc1 | -37% (active) | 52.9% | 33.4 | -63% (active) | -34.3% (active) | -58.6% (active) | -77.6% (active) | -80.8% (active) | -72.5% (active) | 30.4% |
| O=C1/C(=C\c2ccc(F)cc2)CN(C(=O)c2ccccc2)C/C1=C\c1ccc(F)cc1 | -50.9% (active) | 48.1% | 61.3 | -25% (active) | 22.1% | 34.3% | 4.27% (active) | -55.9% (active) | 34.8% | 54.8% |
| CN(C)CCS(=O)(=O)CCN(C)C | 109% | 110% | 103 | 104% | 102% | 98.7% | 97.8% | 105% | 108% | 106% |
| c1ccc2c(c1)oc1c3c(ccc12)NCCC3 | 95.1% | 97.1% | 108 | 90.7% | 91.5% | 94.1% | 84.2% | 96.6% | 107% | 97.5% |
| Cc1cc(Cc2cc(C)c(O)c(C)c2)cc(C)c1O | 88.1% | 48% | 66.6 | 49.6% | 75.1% | 38.9% | 53.2% | 43.5% | 70% | 6.12% (active) |
| CC(=O)C1CCC2C3CC(F)C4=CC(=O)CCC4(C)C3C(O)CC12C (stereo not given) | 101% | 103% | 109 | 104% | 90.6% | 102% | 103% | 101% | 112% | 137% |
| COc1cc(-c2cc(/C=C3\C(=O)Nc4ccccc43)[nH]n2)cc(OC)c1OC | 55.7% | 44.5% | 65.8 | 56.1% | 19% | -57% (active) | -11.1% (active) | 38.6% | 59.8% | 27.5% |
| COc1ccc(-c2nsc3c2NC(=O)CC3c2ccc(F)cc2)cc1 (stereo not given) | 4.71% (active) | 63.5% | 72.5 | 33.6% | 39.1% | 20.5% | 51.2% | 44.4% | 57.5% | -11.7% (active) |
| CCCCN(CCCC)c1cc(C(=O)CCCCCN)c2ccccc2n1 | -38% (active) | 105% | 105 | -77.9% (active) | -93.2% (active) | 98.3% | 105% | -18% (active) | 118% | 87.9% |
| CC/C(=C(/c1ccc(OCCN(C)C)cc1)c1ccc(OC(=O)CCCCC(=O)c2c(C)[nH]c(/C=C3\N=C(c4ccc[nH]4)C=C3OC)c2C)cc1)c1ccccc1 | 14.3% | 42.3% | 91.8 | 43.5% | 42.3% | 36.4% | 75.1% | 14% | 85.6% | 69% |
| CC12O[C@H](C[C@@H](OC(=O)c3ccccc3)[C@H]1O)n1c3ccccc3c3c4c(c5c6ccccc6n2c5c31)C(=O)NC4=O | 78.5% | 45.7% | 101 | 77.1% | 42.5% | 48.6% | 55% | 72.7% | 90.4% | 54.2% |
| Cc1ccc(NC(=O)NC2CCCCC2)cc1 | 101% | 107% | 102 | 99.7% | 104% | 100% | 105% | 96.3% | 104% | 92% |
| CCOC(=O)c1ccc(NC(=O)Nc2ncc(Cl)cc2Cl)cc1 | 95.3% | 119% | 106 | 99.2% | 77% | 104% | 87% | 110% | 106% | 102% |
| CCCC(F)C(=O)O (stereo not given) | 97.5% | 99.2% | 102 | 95.9% | 90.5% | 105% | 100% | 100% | 111% | 107% |
| c1ccc(CSc2nnc3c4c5c(sc4nc(-c4cccnc4)n23)CCCCCC5)cc1 | 22.4% | 74.1% | 46.5 | 16.8% | 9.01% (active) | -46% (active) | 34.9% | 60.1% | 49.2% | 16.5% |
| CC/C(=C(/c1ccc(OCCN(C)C)cc1)c1ccc(OC(=O)CCC(=O)c2c(C)[nH]c(/C=C3\N=C(c4ccc[nH]4)C=C3OC)c2C)cc1)c1ccccc1 | 6.7% (active) | 28.3% | 72.7 | 12.5% | 19.3% | 2.36% (active) | -13.8% (active) | -45% (active) | 62.1% | -11.4% (active) |
